About 2,000 (36%) of roughly 5,500 compounds were called active. Inconclusive results (about 18%) are left out. No stated cut-off is given here; in the data, active means normalized growth mostly below about 0.91 (no sharp cut-off); inconclusive means no clear call, values can overlap the other calls; inactive means mostly above about 0.92. Some of the results follow.
Test: chemical genetic growth profiling, strain panel (AID 1159580);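 further: tested at 20 µM; growth read once vehicle control cultures reached saturation at 30 °C; 1 = growth at the plate median or of vehicle wells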
Details: growth OD

Measured: normalized growth

CCCc1nc(C(C)(C)O)c(C(=O)OCc2oc(=O)oc2C)n1Cc1ccc(-c2ccccc2-c2nn[nH]n2)cc1
inactive: S. cerevisiae deletion strains, locus YKL009W, strain mrt4, stronger effect = lower value 0.957 | S. cerevisiae deletion strains, locus YKL068W, stronger effect = lower value 0.988 | S. cerevisiae deletion strains, locus YKL085W, strain MDH1 (second series), stronger effect = lower value 0.98 | S. cerevisiae deletion strains, locus YKL085W, strain MDH1, stronger effect = lower value 0.98 | S. cerevisiae deletion strains, locus YKL160W, strain elf1, stronger effect = lower value 0.994 | S. cerevisiae deletion strains, locus YKL190W, strain CNB1, stronger effect = lower value 1.01 | S. cerevisiae deletion strains, locus YKR001C, strain vps1, stronger effect = lower value 0.985 | S. cerevisiae deletion strains, locus YKR026C, strain gcn3, stronger effect = lower value 0.976 | S. cerevisiae deletion strains, locus YKR091W, strain srl3, stronger effect = lower value 0.981 | S. cerevisiae deletion strains, locus YLL001W, strain dnm1, stronger effect = lower value 0.972 | S. cerevisiae deletion strains, locus YLL026W, stronger effect = lower value 0.958 | S. cerevisiae deletion strains, locus YLL041C, strain sdh2, stronger effect = lower value 0.972 | S. cerevisiae deletion strains, locus YLR027C, strain aat2, stronger effect = lower value 0.984 | S. cerevisiae deletion strains, locus YLR039C, strain RIC1, stronger effect = lower value 0.981 | S. cerevisiae deletion strains, locus YLR058C, strain SHM2, stronger effect = lower value 0.988 | S. cerevisiae deletion strains, locus YLR102C, strain apc9, stronger effect = lower value 0.989 | S. cerevisiae deletion strains, locus YLR113W, strain HOG1, stronger effect = lower value 0.987 | S. cerevisiae deletion strains, locus YLR221C, strain rsa3, stronger effect = lower value 1.02 | S. cerevisiae deletion strains, locus YLR258W, strain gsy2, stronger effect = lower value 0.977 | S. cerevisiae deletion strains, locus YLR262C, strain YPT6 (second series), stronger effect = lower value 0.962 | S. cerevisiae deletion strains, locus YLR262C, strain YPT6, stronger effect = lower value 0.987 | S. cerevisiae deletion strains, locus YLR268W, strain sec22, stronger effect = lower value 0.971 | S. cerevisiae deletion strains, locus YLR320W, strain mms22, stronger effect = lower value 1.01 | S. cerevisiae deletion strains, locus YLR330W, strain CHS5, stronger effect = lower value 0.995 | S. cerevisiae deletion strains, locus YLR342W, strain FKS1 (second series), stronger effect = lower value 0.977 | S. cerevisiae deletion strains, locus YLR342W, strain FKS1, stronger effect = lower value 0.978 | S. cerevisiae deletion strains, locus YLR357W, strain rsc2, stronger effect = lower value 0.985 | S. cerevisiae deletion strains, locus YLR370C, strain arc18, stronger effect = lower value 0.947 | S. cerevisiae deletion strains, locus YLR371W, strain rom2, stronger effect = lower value 0.985 | S. cerevisiae deletion strains, locus YLR384C, strain iki3, stronger effect = lower value 0.977 | S. cerevisiae deletion strains, locus YLR418C, strain cdc73, stronger effect = lower value 0.952 | S. cerevisiae deletion strains, locus YML016C, strain PPZ1, stronger effect = lower value 0.993 | S. cerevisiae deletion strains, locus YML032C, strain rad52, stronger effect = lower value 0.993 | S. cerevisiae deletion strains, locus YML120C, strain ndi1, stronger effect = lower value 0.97 | S. cerevisiae deletion strains, locus YML124C, strain tub3, stronger effect = lower value 0.984 | S. cerevisiae deletion strains, locus YMR058W, strain fet3, stronger effect = lower value 0.965 | S. cerevisiae deletion strains, locus YMR078C, strain ctf18, stronger effect = lower value 0.99 | S. cerevisiae deletion strains, locus YMR125W, strain sto1, stronger effect = lower value 0.932 | S. cerevisiae deletion strains, locus YMR129W, stronger effect = lower value 0.97 | S. cerevisiae deletion strains, locus YMR205C, strain PFK2, stronger effect = lower value 0.976 | S. cerevisiae deletion strains, locus YMR223W, strain ubp8, stronger effect = lower value 0.995 | S. cerevisiae deletion strains, locus YMR231W, strain pep5, stronger effect = lower value 0.967 | S. cerevisiae deletion strains, locus YMR263W, strain SAP30, stronger effect = lower value 1.02 | S. cerevisiae deletion strains, locus YMR307W, strain GAS1, stronger effect = lower value 0.894 | S. cerevisiae deletion strains, locus YNL067W, strain RPL9B, stronger effect = lower value 1.03 | S. cerevisiae deletion strains, locus YNL071W, strain lat1, stronger effect = lower value 0.977 | S. cerevisiae deletion strains, locus YNL128W, strain TEP1, stronger effect = lower value 1.02 | S. cerevisiae deletion strains, locus YNL153C, strain GIM3, stronger effect = lower value 0.996 | S. cerevisiae deletion strains, locus YNL183C, strain NPR1, stronger effect = lower value 0.963 | S. cerevisiae deletion strains, locus YNL209W, strain ssb2, stronger effect = lower value 0.971 | S. cerevisiae deletion strains, locus YNL233W, strain BNI4, stronger effect = lower value 0.992 | S. cerevisiae deletion strains, locus YNL248C, strain rpa49, stronger effect = lower value 0.969 | S. cerevisiae deletion strains, locus YNL250W, strain rad50, stronger effect = lower value 0.992 | S. cerevisiae deletion strains, locus YNL271C, strain bni1, stronger effect = lower value 0.992 | S. cerevisiae deletion strains, locus YNL298W, strain CLA4, stronger effect = lower value 0.975 | S. cerevisiae deletion strains, locus YNL307C, strain MCK1, stronger effect = lower value 0.992 | S. cerevisiae deletion strains, locus YNL322C, strain KRE1 (second series), stronger effect = lower value 0.972 | S. cerevisiae deletion strains, locus YNL322C, strain KRE1, stronger effect = lower value 0.997 | S. cerevisiae deletion strains, locus YNR049C, strain mso1, stronger effect = lower value 0.968 | S. cerevisiae deletion strains, locus YNR052C, strain pop2, stronger effect = lower value 0.99 | S. cerevisiae deletion strains, locus YOL006C, strain TOP1, stronger effect = lower value 0.998 | S. cerevisiae deletion strains, locus YOL012C, strain htz1 1.03 | S. cerevisiae deletion strains, locus YOL147C, strain pex11, stronger effect = lower value 0.998 | S. cerevisiae deletion strains, locus YOR001W, strain rrp6, stronger effect = lower value 0.943 | S. cerevisiae deletion strains, locus YOR061W, strain CKA2, stronger effect = lower value 0.989 | S. cerevisiae deletion strains, locus YOR069W, strain VPS5, stronger effect = lower value 0.994 | S. cerevisiae deletion strains, locus YOR070C, strain gyp1, stronger effect = lower value 0.992 | S. cerevisiae deletion strains, locus YOR080W, strain dia2, stronger effect = lower value 0.964 | S. cerevisiae deletion strains, locus YOR083W, strain WHI5, stronger effect = lower value 0.993 | S. cerevisiae deletion strains, locus YOR106W, strain vam3, stronger effect = lower value 0.969 | S. cerevisiae deletion strains, locus YOR136W, strain idh2, stronger effect = lower value 0.986 | S. cerevisiae deletion strains, locus YOR144C, strain elg1, stronger effect = lower value 0.985 | S. cerevisiae deletion strains, locus YOR184W, strain ser1, stronger effect = lower value 0.995 | S. cerevisiae deletion strains, locus YOR231W, strain MKK1, stronger effect = lower value 0.958 | S. cerevisiae deletion strains, locus YOR265W, strain rbl2, stronger effect = lower value 0.979 | S. cerevisiae deletion strains, locus YOR270C, strain vph1, stronger effect = lower value 1.01 | S. cerevisiae deletion strains, locus YOR290C, strain snf2, stronger effect = lower value 0.983 | S. cerevisiae deletion strains, locus YOR316C, strain cot1, stronger effect = lower value 0.989 | S. cerevisiae deletion strains, locus YPL051W, strain arl3, stronger effect = lower value 0.988 | S. cerevisiae deletion strains, locus YPL055C, strain LGE1, stronger effect = lower value 0.993 | S. cerevisiae deletion strains, locus YPL078C, strain atp4, stronger effect = lower value 0.961 | S. cerevisiae deletion strains, locus YPL106C, strain sse1, stronger effect = lower value 0.894 | S. cerevisiae deletion strains, locus YPL240C, strain hsp82, stronger effect = lower value 0.974 | S. cerevisiae deletion strains, locus YPL241C, strain CIN2, stronger effect = lower value 0.999 | S. cerevisiae deletion strains, locus YPL256C, strain CLN2, stronger effect = lower value 0.95 | S. cerevisiae deletion strains, locus YPR119W, strain clb2, stronger effect = lower value 0.992 | S. cerevisiae deletion strains, locus YPR141C, strain kar3, stronger effect = lower value 0.99 | S. cerevisiae deletion strains, locus YPR163C, strain tif3, stronger effect = lower value 0.981 | S. cerevisiae deletion strains, locus YPR167C, strain met16, stronger effect = lower value 0.982 | S. cerevisiae deletion strains, strain wtn01, stronger effect = lower value 0.981 | S. cerevisiae strains, strain wild type, stronger effect = lower value 1.02
